Source: PubChem BioAssay
A selection: hits, their analogues and other compounds. The true share with any hit is near 3.3%.
PI5P4Ka inh = qHTS for Inhibitors of phosphatidylinositol 5-phosphate 4-kinase (PI5P4K); Phosphatidylinositol 5-phosphate 4-kinase type-2 alpha (Homo sapiens), P48426; PI5P4Kalpha enzyme, ADP-Glo luminescence, 60 min; active compounds read low; max response, %; 1.2% of 330,000 active; AID 652105, 2013; active = max response of -50% or lower; inconclusive = between -30% and -50%; inactive = -30% or higher; note: value at the top dose of about 77 µM
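ADP-Glo luminescence end-point read after a 60 min room-temperature kinase reaction of PI5P4Kalpha plus substrate, initiated with ATP at 5 microM final. Buffer: 0.038 M HEPES pH 7.4, EGTA, 0.1% CHAPS, 5% DMSO.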
PLK1 PBD block = qHTS for Inhibitors of PLK1-PDB (polo-like kinase 1 - polo-box domain): Primary Screen. Plk1 PBD binding of FITC phosphopeptide, fluorescence polarization. Potency, µM, for inactives: max response, negative = inhibition, hits mostly inhibitors. 2.8% of 360,000 active. AID 720504, 2013; note: potency is the fitted concentration of half-maximal effect; series mostly up to about 57 µM; nearly all actives have a fitted effect of over 65% in size
WRN helicase inh = qHTS for Inhibitors of WRN Helicase; 0.46% of 360,000 active; Bifunctional 3'-5' exonuclease/ATP-dependent helicase WRN (Homo sapiens), Q14191; WRN helicase unwinding, fluorescent forked duplex, kinetic; Potency, µM (highest dose often 114 µM), without a hit: at the top dose activity change, negative = inhibition, actives largely listed as inhibitors; note: potency is the fitted concentration of half-maximal effect; nearly all actives have a fitted effect of over 55% in size
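WRN at 20 nM final was preincubated with compound for 15 min at room temperature; reaction started with 100 nM forked duplex oligonucleotide carrying fluorophore and quencher plus 2 mM ATP (final). Unwinding followed kinetically by red fluorescence (ex 525/em 598 nm).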
USP1 inh = Inhibitors of USP1/UAF1: Primary Screen; Ubiquitin carboxyl-terminal hydrolase 1 (Homo sapiens), O94782; recombinant USP1/UAF1, Ub-Rhodamine cleavage fluorescence; Potency, µM (series often up to 57.1 µM), for the others: at the top dose activity change, negative = inhibition, most hits filed as inhibitors; 0.23% of 390,000 active; AID 743255, 2014; note: potency is the fitted concentration of half-maximal effect; nearly all actives have a fitted effect of over 60% in size
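Step one: compound is pinned into 1nM USP1/UAF1 in HEPES pH 7.8 buffer with TCEP. Step two: 15 min room-temperature incubation. Step three: Ub-Rho (150nM final) starts cleavage, tracked by fluorescence over six one-minute reads.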
USP2a block = qHTS Assay for Inhibitors of Ubiquitin-specific Protease USP2a Using CHOP2 as the Reporter. USP2 core, Ub-CHOP2 coupled fluorogenic reporter, 485/531. AID 463254, 2010. Potency, µM (titrated, usually from 38.3 µM), inactives show at the highest dose activity change, negative = inhibition, hits mostly inhibitors. Ubiquitin carboxyl-terminal hydrolase 2 (Homo sapiens), O75604. 0.01% of 330,000 active;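 note: potency is the fitted concentration of half-maximal effect; plate controls were DMSO wells for no effect and full inhibition by NEM control for full effect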
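Cell-free coupled assay: 10nM USP2 core preincubated 30min RT with compound in Tris-HCl pH 8.0/CaCl2/CHAPS buffer, then 25nM Ub-CHOP2 and 25nM reporter substrate; fluorescence (Ex 485/Em 531) read after 60min RT, normalized to NEM inhibition, concentration-response curves fitted.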
The depositor's hits bear a star; ? = inconclusive; . = no result given; [ ] = another dose, or the depositor's remark. Unless noted, calls come from the whole dose curve; as a rule, active = well fitted curve in the direction sought with a large enough effect; inconclusive = small, poorly fitted or top-dose-only effect, or another doubt; inactive = no such curve, though single readings can be large; an effect the other way counts as inactive or inconclusive. Unless noted, % is set by controls: 0 for no effect and ±100 for the full control effect.

SMILES	PI5P4Ka inh	PLK1 PBD block	WRN helicase inh	USP1 inh	USP2a block
Cc1sc(NC(=O)C2CCCC2)c(C#N)c1C	-29	27µM*	-6%	-14%	-15%
Cn1c(=O)c2c(SCC(=O)NCc3ccco3)nc(-c3ccccc3)nc2n(C)c1=O	.	.	.	-11%	.
O=C(NC1=NCCS1)c1cccc(S(=O)(=O)N2CCc3ccccc32)c1	0	-9%	-6%	-19%	1%
Cc1ccc(N=C2NC(=O)/C(=C\c3ccsc3)S2)c(C)c1	-1	30µM*	-15%	-22%	-13%
CC(C)=CCc1c(O)cc(O)c2c1OC(c1ccc(O)cc1)CC2=O (stereo unspecified)	-63*	7%	-7%	-2%	.
O=C(c1nnsc1S(=O)(=O)c1ccc(Cl)cc1)N1CCOCC1	-5	?	-36%	-2%	12%
CCN1CCc2nc(N)sc2C1	-19	4.2µM*	-34%	-19%	3%
NNS(=O)(=O)c1ccc(N2CCCC2=O)c([N+](=O)[O-])c1	?	27µM*	-5%	6%	-2%
Cc1cccc(N2CCN(c3cc(C)nc4c(-c5ccc(Cl)cc5)c(C)nn34)CC2C)c1 (stereo unspecified)	.	.	.	-5%	.
CC(=O)c1cccc(NC(=O)CSc2ccc(-c3ccco3)nn2)c1	?	?	?	-12%	-2%
CCOc1ccccc1C=NNC(=O)c1cccc2ccccc12	14	3%	-1%	-3%	.
O=C(Nc1ccc(Br)cc1)C1CCCN1S(=O)(=O)c1ccc(F)cc1 (stereo unspecified)	.	.	.	-12%	.
COc1ccc(CCNc2oc(COc3ccccc3F)nc2C#N)cc1OC	-1	27µM*	6%	-13%	2%
COc1ccccc1C(=O)Nc1ccc2c(c1)CCCN2C(=O)c1ccccc1	-21	24µM*	-4%	-27%	1%
COc1cccc(C(=O)Nc2cccc(-c3nc4ncccn4c3C)c2)c1	.	.	.	-21%	.
COC(=O)c1cc(-c2ccccc2)sc1N	-5	21µM*	-10%	-20%	2%
CCCCOC(=O)c1c(C)oc2c1cc(NS(=O)(=O)c1cc(OC)ccc1OC)c1ccccc12	.	.	.	-14%	.
CC1=C(C(=O)c2ccccc2)C(c2ccc(OC(F)F)cc2)NC(=S)N1 (stereo unspecified)	?	24µM*	0%	-21%	1%
CN(C)c1ccc(/C=N/NC(=S)NCc2ccccc2)cc1	-7	24µM*	3%	-12%	0%
COc1cc(CC2COC(c3ccc(O)c(OC)c3)C2COC(C)=O)ccc1O (stereo unspecified)	-94*	-29%	50µM*	9%	2%
CCn1c(CSc2nc(C)cs2)nc2cc(S(=O)(=O)N(C)C)ccc21	4	27µM*	-7%	0%	1%
CCOc1cc2c(cc1OC)C(c1cccc([N+](=O)[O-])c1)NCC2 (stereo unspecified)	?	4.7µM*	4%	-7%	2%
COc1cccc2c1NC(C(=O)O)C1CC=CC21 (stereo unspecified)	-96*	27µM*	13µM*	25µM*	4%
COc1cc(C(=O)Oc2ccccc2)ccc1OCc1c(C)noc1C	-17	27µM*	-1%	-3%	2%
COc1ccc(/C(C)=N/N=C2/NC(=O)CC(C(=O)O)S2)cc1F (stereo unspecified)	0	4%	6%	-20%	6%
SMILES	PI5P4Ka inh	PLK1 PBD block	WRN helicase inh	USP1 inh	USP2a block
S=c1[nH]nc(Cn2nnc3ccccc32)n1-c1ccc(Cl)cc1	0	4%	-10%	-8%	1%
CCOc1ccc(NC(=O)Cn2c(CCC(=O)O)ccc2-c2ccc(Cl)cc2)cc1	.	.	.	-18%	.
O=C(Nc1sc2c(c1C(=O)NCc1ccco1)CCCC2)c1cc(=O)c2ccccc2o1	.	.	.	-23%	.
COc1cccc(NC(=O)c2nn(-c3ccc(C)cc3)c(=O)n(C)c2=O)c1	.	.	.	-18%	.
O=c1c2c(-c3ccco3)csc2nc(SCc2cn3cccnc3n2)n1-c1ccccc1	-67*	24µM*	56µM*	-22%	5%
O=[N+]([O-])c1cccc(-c2ccc(C(=S)N3CCN(c4ccccc4)CC3)o2)c1	-8	12µM*	-14%	-19%	5%
O=[N+]([O-])c1ccccc1/C=N/n1c(C2CCCCC2)n[nH]c1=S	-12	21µM*	-6%	-25%	0%
O=C(O)C(=O)/C(=C\c1ccccc1)c1ccc2ccccc2n1	7	-6%	5%	-21%	-1%
O=C(Nc1ccccc1C(F)(F)F)c1c(F)cccc1Cl	-1	30µM*	4%	-4%	4%
Cc1ncc(CO)c(/C=N/NC(=O)c2ccc(O)cc2)c1O	-17	-3%	-22%	-2%	4%
Cc1c(Cl)cccc1-c1ccc(C(=O)N2CCN(c3ccc([N+](=O)[O-])cc3)CC2)o1	4	-3%	2%	-26%	0%
COc1ccc(CCNC(=O)Cn2cc(S(=O)(=O)Cc3ccccc3F)c3ccccc32)cc1OC	.	.	.	-8%	.
Cc1ccc(NC(=O)Cn2c(=O)n(Cc3ccco3)c(=O)c3oc4ccccc4c32)cc1C	.	.	.	4%	.
COc1cccc(/C=N/NC(=O)C(C)Cn2cnc3ccccc32)c1 (stereo unspecified)	-1	1%	-2%	-16%	-2%
Cc1ccc(NS(=O)(=O)c2coc(C(N)=O)c2)cc1F	-4	24µM*	-3%	-16%	0%
CC(=O)N/N=C/c1cc(C(C)C)cc(/C=N/NC(C)=O)c1O	-2	21µM*	2%	-19%	2%
Cc1ccc2c(c1)N(C(=O)N1CCC(C(=O)NCCC3=CCCCC3)CC1)CC(C)O2 (stereo unspecified)	.	.	.	-1%	.
CCOC(=O)c1sc(=S)n(-c2ccccc2OC)c1N	0	21µM*	0%	-27%	0%
CCN(CC)C(=O)CSc1nc2sc3c(c2c(=O)n1CCCOC)CCC3	-14	24µM*	-11%	-4%	-1%
COC(=O)c1ccc(CCc2cc(O)ccc2O)cc1	?	?	56µM*	-6%	.
